ELG1 DNA repair: qHTS screen for small molecules that inhibit ELG1-dependent DNA repair in human embryonic kidney (HEK293T) cells expressing luciferase-tagged ELG1; 330,000 tested, 2.3% active; AID 504467, 2011; Potency, µM (titrated, usually from 46.1 µM), for inactives: at the highest dose activity change, negative = inhibition, actives largely listed as inhibitors; HEK293T ELG1-luciferase reporter, luminescence, 16 h; DNA damage induced by 5-fluorouridine; further: potency means the concentration at half of the fitted maximal effect; nearly all actives have a fitted effect of over 55% in size
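DMSO vehicle served as the neutral condition. Each well held 2,000 cells given 5-fluorouridine plus compound; after 16 hr at 37 °C/5% CO2, ONE-Glo was added and luciferase measured 30 min later.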
RORgamma inh: qHTS for inhibitors of ROR gamma transcriptional activity; Drosophila S2 Gal4-RORgamma UAS-luciferase reporter, 20 h; Potency, µM (top dose mostly 53.6 µM), without a hit: top-dose activity change, negative = inhibition, usual class: inhibitors; 310,000 tested, 5.4% active; AID 2551, 2010; further: potency means the concentration at half of the fitted maximal effect; nearly all actives have a fitted effect of over 60% in size
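Compounds are pin-transferred onto Drosophila Schneider cells expressing a copper-inducible Gal4–ROR gamma transactivation domain fusion. After 1 hr, copper sulfate is added to 700 uM final; luciferase is read 20 hr later.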
B2AR arrestin: qHTS assay of beta-arrestin-biased ligands of beta2-adrenergic receptor; Beta-2 adrenergic receptor (Homo sapiens), P07550; beta-arrestin recruitment to beta2AR, cell-based reporter; Potency, µM (highest dose often 46.1 µM), for the others: at the highest dose activation, most hits filed as activators; 330,000 tested, 0.02% active; AID 492947, 2010;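 further: potency means the concentration at half of the fitted maximal effect; 0% = DMSO controls and full agonism = EC100 isoproterenol or metaproterenol; nearly all actives have a fitted effect of over 65% in size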
Target sequence (P07550 whole entry, looked up): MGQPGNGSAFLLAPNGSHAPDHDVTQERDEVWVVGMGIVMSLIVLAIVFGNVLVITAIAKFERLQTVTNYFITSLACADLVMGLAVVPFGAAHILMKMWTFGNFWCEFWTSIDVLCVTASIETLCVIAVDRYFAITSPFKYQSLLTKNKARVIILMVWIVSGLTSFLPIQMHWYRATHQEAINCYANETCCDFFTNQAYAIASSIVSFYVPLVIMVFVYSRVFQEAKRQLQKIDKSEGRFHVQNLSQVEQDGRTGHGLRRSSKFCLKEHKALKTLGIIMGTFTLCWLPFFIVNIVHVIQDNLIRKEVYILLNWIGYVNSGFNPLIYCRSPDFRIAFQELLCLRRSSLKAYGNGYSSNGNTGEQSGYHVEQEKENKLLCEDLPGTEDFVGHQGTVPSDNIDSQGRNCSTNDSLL
TSHR antag: Antagonists of the Thyroid Stimulating Hormone Receptor: HTS campaign. activity change, negative = inhibition, % at 11.5 µM. 330,000 tested, 0.2% active. AID 504810, 2011. TSHR-expressing cells, TSH-stimulated cAMP HTRF, 2 h; hits give low values. Thyrotropin receptor (Homo sapiens), P16473;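 active means activity change below a set negative limit, meaning inhibition stronger than a set level, cut at about -70% in these data; inconclusive means activity change between two set negative limits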
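Competitive HTRF cAMP read-out (cryptate anti-cAMP antibody, cAMP-d2; 30 min, room temperature) in freshly harvested TSHR cells. Compounds added before TSH at EC80 (4nM final), followed by 2 hours' incubation at 37 deg C.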
Gal4-VP16 FLuc: VP16 counterscreen qHTS for inhibitors of ROR gamma transcriptional activity; Drosophila S2 Gal4-VP16 UAS-luciferase, luminescence, 20 h; Potency, µM (series often up to 53.6 µM), for inactives: at the highest dose activity, negative = inhibition, actives largely listed as inhibitors; 310,000 tested, 3.5% active; AID 2546, 2010;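 further: Gal4-VP16 expression switched on by copper sulfate through the metallothionein promoter; potency means the concentration at half of the fitted maximal effect; nearly all actives have a fitted effect of over 50% in size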
ELG1 FLuc counter: qHTS screen for small molecules that inhibit ELG1-dependent DNA repair: Hit Confirmation in Cell-Based Luciferin Assay; AID 624247, 2012; cell-free firefly luciferase luminescence counter-screen, ViewLux; 350 tested, 3% active; shares compounds with ELG1 DNA repair; Potency, µM (titrated, usually from 46.1 µM), for the others: at the top dose activity change, negative = inhibition, most hits filed as inhibitors; further: potency means the concentration at half of the fitted maximal effect
ELG1-Luc inh: HTS assay for small molecules that inhibit ELG1-dependent DNA repair in human embryonic kidney (HEK293T) cells expressing luciferase-tagged ELG1: Hit Confirmation | HEK293T ELG1-luciferase levels, luminescence; cells co-treated with 5-fluorouridine | 670 tested, 68% active | shares compounds with ELG1 DNA repair | Potency, µM (highest dose often 46.1 µM), for the others: at the highest dose activity change, negative = inhibition, hits mostly inhibitors; further: potency means the concentration at half of the fitted maximal effect; nearly all actives have a fitted effect of over 55% in size
ELG1 MMS Luc: inhibits ELG1-dependent repair under MMS stimulation in HEK293T cells. Potency, µM (series often up to 46.1 µM), inactives show top-dose activity change, negative = inhibition, usual class: inhibitors. AID 624249. shares compounds with ELG1 DNA repair. 670 tested, 53% active. HEK293T luciferase-tagged ELG1 level, MMS stimulated; further: potency means the concentration at half of the fitted maximal effect; nearly all actives have a fitted effect of over 60% in size
ELG1 5FU viab: qHTS screen for small molecules that inhibit ELG1-dependent DNA repair: Hit Confirmation with 5FU Viability. shares compounds with ELG1 DNA repair. cell viability with 5-FU, ELG1-dependent repair. Potency, µM (titrated, usually from 46.1 µM), for the others: at the highest dose activity change, negative = viability loss, actives largely listed as cytotoxic. 670 tested, under 10 active. AID 624250, 2012;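 further: ELG1-luc HEK293T cells cotreated with 5-fluorouridine at 10 µM final; potency means the concentration at half of the fitted maximal effect; viability measured 16 h after compound addition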
ELG1 MMS cell: qHTS screen for small molecules that inhibit ELG1-dependent DNA repair: Hit Confirmation with MMS Viability; shares compounds with ELG1 DNA repair; Cell viability with MMS, ELG1-dependent DNA repair; Potency, µM (titrated, usually from 46.1 µM), for the others: at the highest dose activity change, negative = viability loss, actives largely listed as cytotoxic; 670 tested, 33% active; AID 624251, 2012;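 further: ELG1-luc HEK293T cells co-treated with 10 µM MMS; potency means the concentration at half of the fitted maximal effect; viability read 16 h after compound addition; nearly all actives have a fitted effect of over 60% in size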
Cell viab unstim: qHTS screen for small molecules that inhibit ELG1-dependent DNA repair: Hit Confirmation with Unstimulated Viability Assay. shares compounds with ELG1 DNA repair. cell viability counter-screen, unstimulated, luminescence. Potency, µM (titrated, usually from 45.9 µM), inactives show at the top dose activity change, negative = loss of viability, usual class: cytotoxic. 900 tested, 8% active;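 further: potency means the concentration at half of the fitted maximal effect; compound exposure lasted 16 hours before reading; nearly all actives have a fitted effect of over 55% in size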
FLuc enzyme: qHTS screen for small molecules that inhibit ELG1-dependent DNA repair: Hit Confirmation in Biochemical Luciferin Assay. shares compounds with ELG1 DNA repair. purified firefly luciferase, luminescence counter-screen. Potency, µM (series often up to 57.5 µM), inactives show at the highest dose activity, negative = inhibition, usual class: inhibitors. 350 tested, 10% active; further: potency means the concentration at half of the fitted maximal effect
Numbers without * were called inactive; ? = inconclusive; nt = not tested or not shown; ! = a repeat was not active; [ ] = remark or other dose. Rows were chosen to be rich in hits. Some 7.5% of all compounds tested hit in one or more screens of this group. Unless noted, the call rests on the fitted dose curve; in most records, active means well fitted curve in the direction sought with a large enough effect; inconclusive means small, poorly fitted or top-dose-only effect, or another doubt; inactive means no such curve, though single readings can be large; an effect the other way counts as inactive or inconclusive. Unless noted, on the % scale 0 is the no-effect control and ±100 the full control effect.

SMILES	ELG1 DNA repair	RORgamma inh	B2AR arrestin	TSHR antag	Gal4-VP16 FLuc	ELG1 FLuc counter	ELG1-Luc inh	ELG1 MMS Luc	ELG1 5FU viab	ELG1 MMS cell	Cell viab unstim	FLuc enzyme
Cc1cccc2c1=NC(=O)/C(=C/c1c(O)[nH]c(=O)[nH]c1=O)C=2	1%	14%	0%	11	-9%	nt	nt	nt	nt	nt	nt	nt
Cc1cc(C)cc(N2C(=O)NC(=O)/C(=C\c3cccn3-c3ccc(Cl)cc3)C2=O)c1	?	?	0%	12	?	nt	nt	nt	nt	nt	nt	nt
NC(=S)c1cn(C2OC(CO)C(O)C2O)c2ncnc(N)c12 (configuration not stated)	0.41µM*	7.1µM*	0%	-12	2.5µM*	?	0.16µM*	0.32µM*	-3%	2µM*	?	0%
CN1[C@@H]2CC[C@H]1CC(OC(c1ccc(F)cc1)c1ccc(F)cc1)C2 (some centres not stated)	nt	?	nt	nt	-3%	nt	nt	nt	nt	nt	nt	nt
Clc1nc(Cl)nc(Nc2ccccc2Cl)n1	nt	-14%	nt	nt	-3%	nt	nt	nt	nt	nt	nt	nt
CC1(C)Cc2c(c(N3CCOCC3)nc3sc4c(NCc5ccccc5)nnnc4c23)CS1	13µM*	4%	1%	-1	-29%	4%	2.5µM*	15%	?	-2%	-13%	-14%
Cc1c(C(=O)N2CCC(Cc3ccccc3)CC2)sc2ncnc(N3CCC(C)CC3)c12	0%	17%	0%	99	-3%	2%	16µM*	?	10%	-12%	-4%	2%
CCOC(=O)c1cccc(NS(=O)(=O)c2ccc(NC(C)=O)cc2)c1	4.6µM*	?	0%	-21	5µM*	nt	13µM*	10µM*	-9%	11µM*	?	nt
C[C@@H]1OC=C2[C@@H](O)[C@H]3O[C@H]3C(=O)[C@@]23[C@H]1[C@H]1C2=C([C@@H](O)[C@H]4O[C@@H]4C2=O)[C@@H]3O[C@@H]1C	nt	-44%[10 µM]	nt	nt	28%[10 µM]	nt	nt	nt	nt	nt	nt	nt
COc1ccc2c(c1)[nH]c1c(C)nccc12	2µM*	8.9µM*!	0%	-2	?	nt	2.8µM*	11µM*	9%	?	-14%	nt
CCCCCC1C(=O)O[C@H](C)[C@@H](NC(=O)c2cccc(NC=O)c2O)C(=O)OC(C)C1OC(=O)CC(C)C (some centres not stated)	nt	0.005µM*	nt	nt	11µM*	4%	35%	0.014µM*	-22%	0.014µM*	?	0%
CCC(C)C(NC(=O)CCCNC(=O)CCC(=O)OC1O[C@H]2OC3(C)CC[C@H]4[C@H](C)CCC(C1C)C24OO3)C(=O)O (some centres not stated)	0.58µM*	-5%	0%	-2	2%	-12%	?	?	-6%	-4%	?	-3%
CN[C@@H]1C[C@@]2(C)O[C@@H]([C@@H]1OC)n1c3ccccc3c3c4c(c5c6ccccc6n2c5c31)C(=O)NC4	nt	nt	nt	nt	nt	0.71µM*	0.5µM*	0.32µM*	11µM*	1µM*	5µM*	1%
CC(C)(C)OC(=O)NCc1ccc(CNC(=O)c2nc[nH]c2C(=O)NCc2ccc(CNC(=O)OC(C)(C)C)cc2)cc1	2.9µM*	nt	0%	8	nt	nt	5µM*	?	7%	9%	?	nt
O=C(Nc1cc(C(F)(F)F)cc(C(F)(F)F)c1)c1cc(Cl)ccc1O	nt	0.89µM*	nt	nt	1µM*	?	0.71µM*	0.35µM*	?	0.4µM*	?	-9%
CSc1ccc(C(=O)C2CCCN(Cc3cnc(SC)nc3)C2)cc1 (configuration not stated)	-19%	40%	-1%	-5	-3%	nt	nt	nt	nt	nt	nt	nt
CCCCn1c(O)c(C(CC)=NCc2cccnc2)c(=O)[nH]c1=O	-7%	2%	0%	23	-7%	nt	nt	nt	nt	nt	nt	nt
CC[C@@H]1/C=C/C=C/C[C@H](C)[C@@H](O)[C@](C)(O)C(=O)[C@H](C)[C@@H](O)[C@H](C)C(=O)[C@H](C)[C@@H](O)[C@H](C)/C=C/C(=O)O[C@H]2[C@@H](C)[C@@H](CC1)O[C@@]1(CC[C@@H](C)[C@@H](C[C@H](C)O)O1)[C@@H]2C	nt	nt	nt	nt	nt	?	7.1µM*	0.011µM*	?	0.011µM*	0.028µM*	-2%
COc1ccccc1OP(=O)(Nc1cccnc1)Oc1ccccc1OC	2.3µM*	?	0%	-1	-5%	nt	11µM*	7.9µM*	8%	-16%	?	nt
Cc1cccc(N2CCN(C(=O)CCNS(=O)(=O)c3ccc4c(c3)oc(=O)n4C)CC2)c1C	?	31%	0%	-13	-25%	nt	nt	nt	nt	nt	nt	nt

Bioassay records: PubChem, National Center for Advancing Translational Sciences (NCATS)
